Here are results for ten compounds from PubChem BioAssay (NCATS).

Experiment [1] can be described thus: AP1 Signaling Pathway (AID 357; active = well fitted curve in either direction with a large enough effect, not every such curve was filed as active; note: % is set by controls: 0 for no effect and ±100 for the full control effect). The following applies: ME-180 AP-1-bla reporter, EGF-induced, beta-lactamase ratio, 5 h; at 7.69 µM (top of the series) unless noted. The procedure, abridged: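 Cells are seeded overnight, exposed to compound titrations and an EC50 level of EGF for 5 hours at 37 °C, then loaded with CCF4 dye for 2.5 hours. Beta-lactamase activity under the AP-1 element is read as a blue/green ratio.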

Experiment [2] is described as follows: NFAT Signaling Pathway (AID 444; active = well fitted curve in either direction with a large enough effect, not every such curve was filed as active;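 note: carbachol stimulus at about its EC50 of 1 µM final; % is set by controls: 0 for no effect and ±100 for the full control effect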). The following applies: Jurkat NFAT-bla M1, carbachol, beta-lactamase ratio, 5 h; at 7.69 µM (top of the series) unless noted. The method in brief:
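Read-out: CCF4 FRET ratio (460 nm/530 nm) after 1 h RT dye loading, used for %activity and AC50 from titration series. Cells: Jurkat NFAT-β-lactamase/M1 line, treated with compound plus 1 uM carbachol for 5 h, 37 °C.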

A short description of experiment [3]: Stat Signaling Pathway (AID 446; active = well fitted curve in either direction with a large enough effect, not every such curve was filed as active;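 note: ME-180 cervical cancer cells given 40 pM IL-6 alongside compound; SIE-controlled beta-lactamase reporter measured as 460/530 nm FRET emission ratio; % is set by controls: 0 for no effect and ±100 for the full control effect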). The following applies: ME-180 (cervical carcinoma) SIE beta-lactamase reporter, IL-6 stimulated, 5 h; series mostly up to 7.69 µM. The method in brief:
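Compound effects on IL-6-induced STAT reporter activity were measured in ME-180 cells. After overnight culture, cells were co-treated with 40 pM IL-6 for 5 hrs before beta-lactamase substrate loading at room temperature.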

The target in experiment [4] is Glucocorticoid receptor (Homo sapiens) (UniProt P04150). In words: GR-GFP Redistribution (AID 450;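 active = compounds whose dose series gives a full or clear partial fitted curve of increased nuclear translocation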; note: potency is the fitted concentration of half-maximal effect). The following applies: U2OS GR-GFP nuclear translocation, laser cytometry, 2 h.
Glucocorticoid receptor (Homo sapiens), sequence (P04150 whole entry, looked up, the tested form may be a part): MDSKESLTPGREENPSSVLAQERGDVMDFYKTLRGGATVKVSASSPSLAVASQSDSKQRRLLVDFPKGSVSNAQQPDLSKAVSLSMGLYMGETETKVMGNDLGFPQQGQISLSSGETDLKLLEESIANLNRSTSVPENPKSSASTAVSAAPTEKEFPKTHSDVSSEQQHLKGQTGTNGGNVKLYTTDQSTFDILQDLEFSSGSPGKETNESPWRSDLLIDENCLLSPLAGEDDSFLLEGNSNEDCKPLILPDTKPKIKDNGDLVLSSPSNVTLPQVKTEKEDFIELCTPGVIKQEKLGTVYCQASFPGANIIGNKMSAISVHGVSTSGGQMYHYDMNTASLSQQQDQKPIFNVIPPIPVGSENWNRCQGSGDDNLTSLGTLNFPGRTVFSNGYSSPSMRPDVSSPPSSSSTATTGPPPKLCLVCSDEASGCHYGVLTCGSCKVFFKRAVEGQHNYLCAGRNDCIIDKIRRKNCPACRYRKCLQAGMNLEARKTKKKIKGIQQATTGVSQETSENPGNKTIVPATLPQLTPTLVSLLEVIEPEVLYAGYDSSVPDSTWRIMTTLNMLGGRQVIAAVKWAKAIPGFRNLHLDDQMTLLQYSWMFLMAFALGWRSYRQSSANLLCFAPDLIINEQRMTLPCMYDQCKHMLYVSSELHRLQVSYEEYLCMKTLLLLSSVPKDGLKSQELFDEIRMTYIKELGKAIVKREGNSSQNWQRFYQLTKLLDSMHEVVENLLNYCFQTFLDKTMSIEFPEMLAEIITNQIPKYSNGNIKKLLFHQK
The target in experiment [5] is Cytochrome P450 3A4 (Homo sapiens) (UniProt P08684). In words: qHTS Assay for Activators of Cytochrome P450 3A4 (AID 885). Note: nearly all actives have a fitted effect of over 65% in size. The following applies: recombinant CYP3A4, Luciferin-PPXE luminescence, 60 min; series mostly up to 57.1 µM. The method in brief:
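CYP3A4 activity: Luciferin-PPXE O-dealkylation, 25uM substrate, 200mM KPO4, RT throughout. Read-out is luciferase luminescence; higher values reflect activation.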

For experiment [6], the target named is Cytochrome P450 1A2 (Homo sapiens) (UniProt P05177). Description: p450-cyp1a2 (AID 410; calls by dose curve; note: potency is the fitted concentration of half-maximal effect). The following applies: recombinant CYP1A2, luciferin-ME demethylation, luminescence; series mostly up to 57 µM. The procedure, abridged: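 Read-out is luminescence from luciferin produced by CYP1A2 demethylation of Luciferin-ME (100uM, at Km). Detection reagent stopped the 60 min NADPH-dependent reaction; signals were normalized to 57 uM furafylline.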
Cytochrome P450 1A2 (Homo sapiens), sequence (P05177 whole entry, looked up): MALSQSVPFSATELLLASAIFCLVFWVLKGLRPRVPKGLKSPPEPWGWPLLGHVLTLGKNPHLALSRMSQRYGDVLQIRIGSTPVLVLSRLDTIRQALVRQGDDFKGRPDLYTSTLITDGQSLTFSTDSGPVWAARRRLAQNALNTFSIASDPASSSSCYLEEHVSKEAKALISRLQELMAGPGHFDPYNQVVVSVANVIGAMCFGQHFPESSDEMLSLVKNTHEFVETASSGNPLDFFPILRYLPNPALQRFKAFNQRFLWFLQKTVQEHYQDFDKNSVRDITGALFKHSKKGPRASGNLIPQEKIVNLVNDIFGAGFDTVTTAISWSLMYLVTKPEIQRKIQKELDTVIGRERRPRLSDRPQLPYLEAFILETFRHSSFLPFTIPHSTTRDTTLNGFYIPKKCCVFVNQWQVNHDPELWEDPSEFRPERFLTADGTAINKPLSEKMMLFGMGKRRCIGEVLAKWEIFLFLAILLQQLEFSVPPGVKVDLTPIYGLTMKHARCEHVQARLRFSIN

Experiment [7] has as its target Glucocorticoid receptor (Homo sapiens) (UniProt P04150). In words: GR-EFC Redistribution (AID 451; calls by dose curve; note: potency is the fitted concentration of half-maximal effect). The following applies: CHO-K1 GR-EFC translocation, beta-gal luminescence, 2 h. The method in brief:
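Translocation of GR-ED fusion to nuclear EA restores b-gal, read by luminescence after 1 h room-temperature detection. Engineered CHO-K1 biosensor cells, 1,000/well, exposed 2 h at 37 C to titrations up to 46 uM final.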

Experiment [8] addresses 3',5'-cyclic-AMP phosphodiesterase 4B (Homo sapiens) (UniProt Q07343). In words: qHTS Assay for Inhibitors of PDE-IV (AID 607; active = well fitted activation curve with a large enough effect in the main read-out, with a control signal flat, not every such curve was filed as active; note: % of control where 0% means no effect). The following applies: HEK293 ACTOne CNG channel cells, membrane potential fluorescence; series mostly up to 22.9 µM. The method in brief:
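ACTOne HEK293 cells carry a modified cAMP-gated CNG channel and express endogenous PDE4; plated 1000 cells/well, compounds up to 22.9 uM final. Membrane-potential dye fluorescence (ex 535/em 590) was read; parental cells received 10 uM forskolin + 100 uM RO 20-1724.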
Background: Quantitative high-throughput screening tests each substance at several concentrations.

Experiment [9] has as its target DNA dC->dU-editing enzyme APOBEC-3G (Homo sapiens) (UniProt Q9HC16). Description: qHTS for inhibitors of Vif-A3G interactions: Validation (AID 588379). Note: 0% is about no effect. The following applies: Vif-A3G protein interaction assay; series mostly up to 46.1 µM. The procedure, abridged:
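Yellow fluorescence (Ex 488, Em 500-530) of Vif-coexpressing HeLa A3G-eYFP cells, scanned by Acumen cytometer, reports blocked A3G degradation. Cells plated at 700/well overnight at 37 deg C before compound addition, then a further overnight compound incubation at 37 deg C.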

The test system of experiment [10] is 7G8. Description: qHTS profiling for inhibitors of Plasmodium falciparum proliferation (AID 504749). Note: nearly all actives have a fitted effect of over 60% in size. Note: potency is the fitted concentration of half-maximal effect. The following applies: P. falciparum in erythrocytes, SYBR Green DNA, 72 h; series mostly up to 28.7 µM. The procedure, abridged: (§1)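 In a 72 h erythrocytic culture (37 C, humidified, 5% CO2) at 2.5% hematocrit and 0.3% starting parasitemia, compounds were tested; SYBR Green I in detergent lysis buffer stained parasite DNA overnight.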

Experiment [11] deals with CP194. The description is as above. The following applies: P. falciparum in erythrocytes, SYBR Green DNA, 72 h; series mostly up to 28.7 µM. The procedure, abridged: as §1
The subject of experiment [12] is CP201. The experiment is described as above. The following applies: P. falciparum in erythrocytes, SYBR Green DNA, 72 h; series mostly up to 28.7 µM. The procedure, abridged:
as §1

The subject of experiment [13] is CP211. The experiment is described as above. The following applies: P. falciparum in erythrocytes, SYBR Green DNA, 72 h; series mostly up to 28.7 µM. The procedure, abridged:
as §1

For experiment [14], the system named is CP215. Described as above. The following applies: P. falciparum in erythrocytes, SYBR Green DNA, 72 h; series mostly up to 28.7 µM. The procedure, abridged:
as §1

Experiment [15] has as its system CP297. The experiment is described as above. The following applies: P. falciparum in erythrocytes, SYBR Green DNA, 72 h; series mostly up to 28.7 µM. The procedure, abridged: as §1
Experiment [16] deals with CP305. The experiment is described as above. The following applies: P. falciparum in erythrocytes, SYBR Green DNA, 72 h; series mostly up to 28.7 µM. The procedure, abridged:
as §1

Experiment [17] has as its system CP315. The experiment is described as above. The following applies: P. falciparum in erythrocytes, SYBR Green DNA, 72 h; series mostly up to 28.7 µM. The procedure, abridged: as §1
Experiment [18] relates to CP329. The experiment is described as above. The following applies: P. falciparum in erythrocytes, SYBR Green DNA, 72 h; series mostly up to 28.7 µM. The method in brief:
as §1

In experiment [19] the test system is DIV30. Described as above. The following applies: P. falciparum in erythrocytes, SYBR Green DNA, 72 h; series mostly up to 28.7 µM. The method in brief: as §1
The test system of experiment [20] is PC26. The description is as above. The following applies: P. falciparum in erythrocytes, SYBR Green DNA, 72 h; series mostly up to 28.7 µM. The procedure, abridged: as §1

Unmarked numbers belong to inactive results. Records with an inconclusive call do not appear. The source made the active and inactive calls. Unless noted, calls come from the whole dose curve; as a rule, active = well fitted curve in the direction sought with a large enough effect; inconclusive = small, poorly fitted or top-dose-only effect, or another doubt; inactive = no such curve, though single readings can be large; an effect the other way counts as inactive or inconclusive. Bounds are passed on as bounds.

Cytochrome P450 3A4 (Homo sapiens), sequence (P08684 whole entry, looked up): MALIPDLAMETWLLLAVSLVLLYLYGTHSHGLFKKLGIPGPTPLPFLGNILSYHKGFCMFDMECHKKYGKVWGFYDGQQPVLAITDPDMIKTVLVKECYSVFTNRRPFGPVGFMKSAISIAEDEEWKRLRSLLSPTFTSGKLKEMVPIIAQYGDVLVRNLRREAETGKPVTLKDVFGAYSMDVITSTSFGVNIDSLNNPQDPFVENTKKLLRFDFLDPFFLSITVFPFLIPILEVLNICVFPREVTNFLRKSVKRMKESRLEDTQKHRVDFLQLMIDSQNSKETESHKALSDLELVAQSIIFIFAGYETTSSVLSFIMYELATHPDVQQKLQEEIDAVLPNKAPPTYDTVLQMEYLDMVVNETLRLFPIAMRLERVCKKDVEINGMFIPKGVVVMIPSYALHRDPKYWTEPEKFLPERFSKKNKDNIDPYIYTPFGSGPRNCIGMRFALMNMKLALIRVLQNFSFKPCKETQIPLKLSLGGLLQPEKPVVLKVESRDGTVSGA
DNA dC->dU-editing enzyme APOBEC-3G (Homo sapiens), sequence (Q9HC16 whole entry, looked up): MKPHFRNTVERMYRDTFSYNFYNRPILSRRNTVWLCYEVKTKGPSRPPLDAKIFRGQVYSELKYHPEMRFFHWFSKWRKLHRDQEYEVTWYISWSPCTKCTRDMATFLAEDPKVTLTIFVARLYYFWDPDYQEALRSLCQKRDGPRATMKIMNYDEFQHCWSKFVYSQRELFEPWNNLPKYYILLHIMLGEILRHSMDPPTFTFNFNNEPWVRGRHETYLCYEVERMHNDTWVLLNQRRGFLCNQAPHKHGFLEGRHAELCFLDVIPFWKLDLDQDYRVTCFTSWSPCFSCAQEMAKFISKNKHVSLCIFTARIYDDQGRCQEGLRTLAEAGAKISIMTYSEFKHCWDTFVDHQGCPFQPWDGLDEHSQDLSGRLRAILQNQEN
3',5'-cyclic-AMP phosphodiesterase 4B (Homo sapiens), sequence (Q07343 whole entry, looked up): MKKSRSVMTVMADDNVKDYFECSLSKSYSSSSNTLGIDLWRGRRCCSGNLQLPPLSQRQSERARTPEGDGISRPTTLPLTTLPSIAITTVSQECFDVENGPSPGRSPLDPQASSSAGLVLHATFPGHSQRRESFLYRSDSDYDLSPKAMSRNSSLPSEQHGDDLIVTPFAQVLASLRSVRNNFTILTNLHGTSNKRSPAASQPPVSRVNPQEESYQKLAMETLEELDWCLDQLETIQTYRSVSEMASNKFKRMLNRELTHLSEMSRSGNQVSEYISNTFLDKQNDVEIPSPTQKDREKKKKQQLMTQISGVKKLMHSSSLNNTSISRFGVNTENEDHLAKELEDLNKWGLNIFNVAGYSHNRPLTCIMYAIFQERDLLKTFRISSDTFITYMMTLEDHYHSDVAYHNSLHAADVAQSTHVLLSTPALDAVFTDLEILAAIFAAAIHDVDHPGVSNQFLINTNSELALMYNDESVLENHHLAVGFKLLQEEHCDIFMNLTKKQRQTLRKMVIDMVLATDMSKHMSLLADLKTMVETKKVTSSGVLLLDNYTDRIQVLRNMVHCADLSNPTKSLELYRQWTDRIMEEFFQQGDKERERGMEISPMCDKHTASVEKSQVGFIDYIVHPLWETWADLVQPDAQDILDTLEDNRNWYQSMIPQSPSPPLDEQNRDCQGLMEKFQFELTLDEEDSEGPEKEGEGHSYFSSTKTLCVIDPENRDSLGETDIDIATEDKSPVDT

Regarding `O=C1c2ccccc2C(=O)C1c1ccc2ccccc2n1`, the figures for the activity change, negative = inhibition in experiment [1] and in experiment [2] were 13% [at 17.2 µM] and 21.8% [at 17.2 µM], respectively. For the same compound, the result in experiment [3] and in experiment [5] was inactive. Besides, the Potency in experiment [4] was over 20.6 µM.
Regarding `COc1c2ccoc2cc2oc(=O)ccc12`, the Potency is 0.0158 µM (active) in experiment [6], over 46 µM in experiment [4] and over 46 µM in experiment [7]. Besides, the Potency result in [8] was “inactive”. The compound was classed as inactive in experiment [9].
On to `CO[C@@H]1[C@@H](OC2OC(C)C(OC3CC(C)(O)C(OC(=O)CC(C)C)C(C)O3)C(N(C)C)C2O)[C@@H](CC=O)C[C@@H](C)C(=O)/C=C\C2O[C@H]2C[C@@H](C)OC(=O)C[C@H]1OC(C)=O` (some centres not stated), for which, in experiment [10], the Potency is 8.91 µM (active).
Consider `CC(C)=CCCC(C)CCO` (configuration not stated), for which the compound was classed as inactive in [9].
With `NC1=NC(S)C2N=CN=C2N1` (configuration not stated), the Potency result in experiment [11], in [12], in [13], in [14], in experiment [15] and in experiment [16] was “inactive” throughout. The Potency entry in experiment [17], in experiment [18], in experiment [19] and in experiment [20] was “inactive” each time.
With `COc1ccc2nc(N)sc2c1`, the result in experiment [5] was inactive.
On the same count and under the same terms, the value for `CC1=CC(C)(C)Nc2ccccc21` was “inactive”.
For `C/C=C\c1ccc(OC)cc1`, the Potency entry in experiment [10], in experiment [11], in [12], in [13], in experiment [14] and in experiment [15] was “inactive” each time. Moreover, the Potency entry in [16], in experiment [17], in experiment [18], in [19] and in experiment [20] was “inactive” throughout.
For `CN(C)CCCCCCN(C)C`, the Potency entry in [10], in experiment [11], in [12], in experiment [13], in experiment [14] and in [15] was “inactive” in each case. The Potency result in experiment [16], in experiment [17], in experiment [18], in [19] and in experiment [20] was “inactive” each time.
On to `CO/N=C(/C(=O)N[C@@H]1C(=O)N2C(C(=O)O)=CCS[C@H]12)c1csc(N)n1`, for which the Potency result in experiment [10], in experiment [11], in experiment [12], in experiment [13], in experiment [14] and in experiment [15] was “inactive” in each case. Besides, the Potency result in experiment [16], in experiment [17], in [18], in experiment [19] and in experiment [20] was “inactive” in each case.
